Assay results from PubChem BioAssay (NCI).
Compounds without any hit were thinned out: in the full panel of roughly 79,000, 15% have a hit. Values without a mark were called inactive. The source made the active and inactive calls. Cut-off read from the data, not from the text of the source: active = growth inhibition above about 70%; inactive = the rest.

Columns and labels:
[1] = NCI Yeast Anticancer Drug Screen. Data for the rad50 strain (AID 155);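 note: 0% = growth of vehicle-only cultures of the same strain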; settings: S. cerevisiae rad50 strain growth inhibition; at 50.0 µM; hits give high values
Summary of the method: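 Growth of the mutant yeast was measured after compound exposure and referenced to vehicle-treated cultures.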

[2] = NCI Yeast Anticancer Drug Screen. Data for the mec2-1 strain (AID 157); settings: S. cerevisiae mec2-1 strain, at 50.0 µM, hits give high values
Summary of the method: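 Growth inhibition is read against vehicle-treated controls after compound exposure of the mec2-1 yeast strain, which is defective in DNA damage repair or cell cycle control.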

[3] = NCI Yeast Anticancer Drug Screen. Data for the sgs1 mgt1 strain (AID 161);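 note: 0% = growth of cultures given vehicle only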; settings: S. cerevisiae sgs1 mgt1 strain, at 50.0 µM, hits give high values
Summary of the method: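 This yeast growth screen uses a strain with defined DNA-repair lesions; compound-treated growth is compared with vehicle-treated growth.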

[4] = NCI Yeast Anticancer Drug Screen. Data for the cln2 rad14 strain (AID 165);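 note: 0% = growth equal to vehicle treated cultures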; settings: S. cerevisiae cln2 rad14 strain, at 50.0 µM, hits give high values
Summary of the method: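 Growth inhibition, relative to vehicle-treated controls, is the read-out. The test organism is a yeast strain with defined genetic alterations, cln2 rad14.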

[5] = NCI Yeast Anticancer Drug Screen. Data for the bub3 strain (AID 167); settings: S. cerevisiae bub3 mutant strain, at 50.0 µM, hits give high values
Summary of the method: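 Whole-cell yeast assay. The mutant strain was incubated with compounds, and growth inhibition was determined by comparison with vehicle-treated cells.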

[6] = NCI Yeast Anticancer Drug Screen. Data for the mlh1 rad18 strain (AID 175); settings: S. cerevisiae mlh1 rad18 strain growth inhibition; at 50.0 µM; hits give high values
Summary of the method: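 Cells of a genetically altered yeast strain, deficient in DNA damage repair, were treated with compound. Their growth was then compared with that of vehicle-treated cultures to give inhibition.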

SMILES | growth inhibition [1] | growth inhibition [2] | growth inhibition [3] | growth inhibition [4] | growth inhibition [5] | growth inhibition [6]
CC1OC(=O)C(C(C)C)NC(=O)C(C(C)C)OC(=O)C(C(C)C)NC(=O)C(C)OC(=O)C(C(C)C)NC(=O)C(C(C)C)OC(=O)C(C(C)C)NC(=O)C(C)OC(=O)C(C(C)C)NC(=O)C(C(C)C)OC(=O)C(C(C)C)NC1=O (stereo not drawn) | 31.9% | 38.8% | 45.9% | 25.1% | 16.8% | 42.5%
C/C=C(\C)C1(CC)C(=O)NC(=O)N(C)C1=O (stereo not drawn) | 1.65% | 1.7% | 3.3% | -0.6% | -1.05% | -5.95%
CSc1ccc([As](=O)(O)O)cc1 | 15.2% | 4.45% | 30.9% | 24.3% | -18.1% | 46.5%
CNC(=O)N1CN(c2ccccc2)C2(CCN(Cc3ccccc3)CC2)C1=O | -29.4% | -15.8% | -15.9% | -2.8% | -10.4% | -4.1%
CC1(c2cccc(N(CCCl)CCCl)c2)NC(=O)NC1=O (stereo not drawn) | 25.1% | 27.4% | 13.2% | 3.9% | 19.9% | 40.4%
CCOP(=O)(CCP(=O)(OCC)OCC)OCC.C[CH2][Sn]([Cl])([Cl])[CH2]C | 42.9% | 52.1% | 45.5% | 46% | 42.1% | 41%
O=c1ccc2cc3ccoc3c(O)c2o1 | 28.6% | 0% | 25.7% | 30.6% | 10.8% | 18.2%
CCOP(=O)(OCC)/C(C#N)=C/c1ccc(C)o1 | -34.2% | -13.3% | -49.6% | -7% | -19.8% | -41.6%
COc1ccc2c(c1OC)C13CCN(C)C(C2)C12C=CC(=O)C3c1c(OC)ccc(OC)c12 (stereo not drawn) | 37.4% | 6.95% | 24.2% | 18.8% | 4.2% | 27.2%
OCCN=Cc1c[nH]c2ccccc12 | -49.9% | -42.9% | -28.1% | 3.85% | -42.5% | -13.9%
COc1ccc(C(=O)/C=C/c2ccccc2)cc1 | 2.05% | -7.25% | 30.1% | 2.45% | 42.4% | 19.4%
C1CC[N-]CC1.CC(=N\O)/C(C)=N/O.CC(=N\O)/C(C)=N/O.CCOC(=O)CC[C-]=O.[Co+2] | -15.1% | 8.95% | -10.1% | -39.3% | 18% | 9.55%
O=P(Nc1ccccc1)(Oc1ccccc1)N(CCCl)CCCl (stereo not drawn) | 29.4% | -10% | 1.2% | 24.2% | 7.7% | 20.6%
c1ccc(CCN2CCCCC2)nc1 | 2.55% | -1.8% | -0.15% | -1.1% | 13.3% | -0.85%
CC(=O)Nc1nn[nH]n1 | 21.9% | 14.4% | 2.1% | 6.95% | 0.7% | 17.5%
O=S(=O)(F)c1ccccc1S(=O)(=O)Cl | 11.7% | -2.55% | 15.6% | 16.4% | 12.4% | 21.6%
CCN(CC)CC#N | 3.8% | -2.75% | -6.4% | -0.25% | 3.45% | -0.7%
O=C1C(=C([O-])c2ccccc2)C(=O)c2ccccc21.O=C1C(=C([O-])c2ccccc2)C(=O)c2ccccc21.[Fe+2] | 19.4% | 28.9% | 14.6% | 22.2% | 28.1% | 15.8%
C=C(C)CNC1=C(C)C(=O)C2=C(C1=O)[C@H](COC(N)=O)[C@]1(OC)[C@@H]3N[C@@H]3CN21 | 5.15% | -9.35% | 13.3% | 23.9% | 19.4% | 74.7% (active)

SMILES | growth inhibition [1] | growth inhibition [2] | growth inhibition [3] | growth inhibition [4] | growth inhibition [5] | growth inhibition [6]
COc1ccn(C)c(=O)c1C#N | 3.15% | 0.3% | -6.35% | 5.6% | 2.15% | -2.4%
N#CC(C#N)=Cc1ccc(C=C(C#N)C#N)cc1 | -30.4% | -40.5% | -15.9% | -14.8% | -15.8% | -8.75%
CCOc1ccc2ccccc2c1OP(=O)(OCC)OCC | 23.9% | 22% | 38.9% | 29.6% | 40.4% | 25.6%
O=C1OC[C@@H]2Cc3c([nH]c4ccccc34)[C@@H](c3cc(O)c(O)c(O)c3)N12 | 12.1% | -1.2% | 20.8% | 7.4% | 10.7% | -51.6%
NCCc1c[nH]c2ccccc12 | 10.8% | -3.3% | -15.8% | 9% | -0.75% | -12.8%
O=C(c1ccccc1)N1CC(Cl)CN(C(=O)c2ccccc2)CC(Cl)C1 (stereo not drawn) | 21.4% | 26% | 37.8% | 14.8% | 16.3% | 25.6%
C[N+](C)([O-])CCNC(=O)c1cc(N(CCCl)CCCl)c([N+](=O)[O-])cc1[N+](=O)[O-] | -7.55% | -35% | -3.9% | -63.5% | -4.95% | -11.8%
COC(=O)/C=C/[C@H]1[C@H](C)N1S(=O)(=O)c1ccc(C)cc1 (stereo partly drawn) | 8.75% | 20.1% | 14.8% | 4.4% | -22.6% | -7.25%
N#CC(N)c1ccccc1 (stereo not drawn) | 13.7% | -14.9% | 17.4% | 1.45% | 14.1% | 12.6%
O=C(OCC1CCCN2CCCCC12)c1ccncc1 (stereo not drawn) | 4.9% | 2.9% | 48.4% | 15.4% | 34.3% | 2.35%
CN1C(=O)C(=CN(C)c2ccccc2)C(=O)N(C)C1=O | 13.2% | 8.4% | 23.7% | 13.5% | 4.4% | -8.85%
CCC[N+]12C(O)C(CC)C3CC1C1N(C)c4ccc(Br)cc4C14CC2C3C4O (stereo not drawn) | 27.9% | 8.3% | 4.35% | -12.3% | 6.85% | 20.9%
COc1ccc(C2C=C(c3ccc4c(c3)OCO4)Oc3c2c(=O)oc2ccccc32)cc1OC (stereo not drawn) | 11.5% | 4.1% | 10.1% | 16.4% | 22.7% | 37%
OCCCN=Cc1ccccc1O.OCCCN=Cc1ccccc1O.[Cu] | 38% | -9.5% | 22.2% | -32.1% | 0.35% | 15.6%
O=C=Nc1ccc(Br)cc1 | 25.6% | 11.6% | 15.8% | -17.2% | 23.9% | 29.4%
BrP(Br)(c1ccccc1)(c1ccccc1)c1ccccc1 | -1.6% | -28.8% | 17.1% | 25.4% | 10.7% | -0.1%
C/C(=N\NS(=O)(=O)c1ccc(C)cc1)C(CN(C)C)C(c1ccccc1)c1c(O)c2ccccc2oc1=O (stereo not drawn) | 59.9% | 42.2% | 65.2% | 52.9% | 54.7% | 51.9%
COc1cc(C)c(C(CC(=O)O)CC(=O)N(CCCl)CCCl)cc1C(C)C (stereo not drawn) | 60.4% | 4.3% | 20.1% | 28.2% | 4.5% | 57.6%
CCOP(=O)(OCC)C(C#N)Cc1ccccc1OC (stereo not drawn) | 20.6% | 4.15% | 0.2% | -18.1% | 3.3% | 12.7%
